Rows were chosen to be rich in hits. Some 3.6% of all compounds tested hit in one or more screens of this group.
mHTT CaM bind = inhibitors of human mutant huntingtin-calmodulin interaction. P42858. AlphaScreen His-mHTT/GST-CaM binding, luminescence. AID 1671202. inhibition, % at 15 µM. hit rate 3.6% among 190,000
Pf apPOL block = Pf-apPOL DNA polymerase inhibition; Recombinant Pf-apPOL, molecular beacon fluorescence, 1.5 h; inhibition, % at 10 µM; hit rate 0.25% among 210,000
A number is an active result; n = inactive; x = no result given; ! = not active in a repeat. No stated cut-off is given here; in the data, active means inhibition above about 50%; inactive means the rest.

SMILES	mHTT CaM bind	Pf apPOL block
CCC(=O)Nc1ccc(NC(=O)c2cc(I)ccc2Cl)cc1	n	n
COc1ccc(OC)c2sc(N(CCCn3ccnc3)C(=O)Cc3ccccc3)nc12	67.7	n
NC1=NC(c2ccc(Cl)cc2)=CC(c2ccc(F)cc2)S1 (configuration not stated)	67.5	x
O=C(CN1CCN(C2c3ccccc3-c3ccccc32)CC1)Nc1ccc2c(c1)OCCO2	58	n
On1c(-c2cccc(Cl)c2)nc2c1CCc1nonc1-2	n	n
O=C(OC1OC2COC(=O)c3cc(O)c(O)c(O)c3-c3c(cc(O)c(O)c3O)C(=O)OC(C2O)C1O)c1cc(O)c(O)c(O)c1 (configuration not stated)	x	99
Cn1ncc(NC(=O)c2ccccc2)c(N2CCCCC2)c1=O	n	n
O=C(Cc1csc(NC(=O)c2ccco2)n1)NCc1cccs1	n	n
Cc1ccc(C=CS(=O)(=O)N2CC3CC2C(=O)O3)cc1 (configuration not stated)	n	n
O=C(COc1ccccc1F)Nc1c2c(nn1-c1nc3ccccc3s1)CCC2	n	n
O=C(CC(NCc1ccccn1)C(=O)O)Nc1cc(Cl)ccc1Cl (configuration not stated)	100	n
Cc1ccc(CN2CCCn3nc(C(=O)NCc4cccc(Cl)c4)cc3C2=O)cc1	n	n
Oc1c(C(Nc2cccc(Cl)c2)c2ccccn2)ccc2cccnc12 (configuration not stated)	100.0	n
COc1ccc(Nc2nc(-c3cccc([N+](=O)[O-])c3)cs2)cc1	84	n
CC1(C)CC(=O)C(C=Nc2nc3c(s2)CCc2c-3cnn2-c2ccccc2)=C(O)C1	n	n
COc1ccc(N(CC(=O)Nc2ccc(F)cc2F)S(=O)(=O)c2ccccc2)c(OC)c1	n	n
COc1ccc(-c2csc(Nc3ccc(C(=O)O)cc3)n2)cc1	n	n
Cc1ccc(C2CC(c3cccs3)=NN2C(=O)CN(C)C(=O)C(C)C)cc1 (configuration not stated)	n	n
Cc1ccc(C(=O)N2CCC3(CC2)NC(=O)c2cc(F)ccc2N3C)c(C)c1	56	n
COc1ccc(-c2noc(C3CCCN3C(=O)C3CCCC3)n2)cc1 (configuration not stated)	n	n
CCCCNC(=O)c1c(Cl)nc(Cl)c(Cl)c1C	n	n
Cc1cc(Cl)ccc1NC(=O)N1CC(C)C(c2nc(-c3cccnc3)no2)C1 (configuration not stated)	n	n
COc1cccc(-c2nc(C3CCN(C(=O)c4ccc(C(F)(F)F)cc4)CC3)no2)c1	86.4	n
C=C(C)CN(CC)Cc1ccc(OC)cc1	n	n
COc1ccc(/C=C2\SC(=O)N(CNc3ccccc3OC)C2=O)cc1	n	n
SMILES	mHTT CaM bind	Pf apPOL block
O=C(Nc1ccccc1[N+](=O)[O-])c1ccc(Cl)c(S(=O)(=O)Nc2ccc(Cl)cc2)c1	86	n
CC(=O)Nc1ccc(N2C(=O)c3ccccc3CC2(C)C(=O)NCc2ccccc2)cc1 (configuration not stated)	n	n
CC(=O)N(CCN1CCOCC1)c1nc2c(C)cc(Cl)cc2s1	n	n
O=C(C1CC1)N1CCCC(OCc2nc(-c3cnccn3)no2)C1 (configuration not stated)	n	n
COc1cc(C(=O)Nc2ccc(NC(=O)c3ccccc3)cc2)cc(OC)c1OC	n	n
CSc1cccc(NC(=O)C(=O)NC2CC2)c1	n	n
CS(=O)(=O)N(CC(=O)Nc1ccc2c(c1)OCO2)c1ccc(Cl)c(Cl)c1	n	n
CCOc1cc(-c2cccs2)cc(=O)c2c(C)oc(C)c12	55	n
Cc1cc(O)c2c(c1)OC(=Cc1ccc(Br)cc1)C2=O	n	n
CC(=O)Nc1nc2cc3sc(NC(C)=O)nc3cc2s1	n	53!
CCOc1ccccc1NC(=O)CC1Nc2cc(C)c(C)cc2NC1=O (configuration not stated)	n	n
NC(=O)Cc1nc2ccccc2[nH]1	n	96.7
COc1ccccc1-c1cn[nH]c1-c1ccc(OCC=C(C)C)cc1O	68	n
Cc1cccc(NC(=O)Cc2nc(-c3ccccn3)n[nH]2)c1	99.4	n
Cc1ccc(-c2nnc(Cc3nc(C(C)C)no3)o2)cc1C	n	n
O=C(COc1ccccc1N1C(=O)C2C3C=CC(C3)C2C1=O)c1ccc(Cl)cc1 (configuration not stated)	n	n
CC(=O)N1CCc2sc(C(=O)N3CCN(c4cc(C)ccc4C)CC3)cc2C1	65	n
Cc1cccc(C)c1OCC(=O)Nc1cccc(C(F)(F)F)c1	n	n
COc1ccc(NC(=O)c2cccnc2)cc1	n	n
CCN1CCN(CCCNC(=O)c2ccc3c(c2)NC(=O)C2CCCCN32)CC1 (configuration not stated)	n	n
COc1cccc(C2CC(c3cc(C)ccc3C)=NN2C(=O)CN2CCOCC2)c1 (configuration not stated)	n	n
CCOc1ccc(NC(=O)CSC2CC(=O)N(c3ccc(C(=O)OC)cc3)C2=O)cc1 (configuration not stated)	n	n
O=C(CN1CCOCC1)N1CCC2(C1)NCc1ccccc1NC2=NC1CCCC1 (configuration not stated)	n	n
Cc1cc(C)c2nc(C)cc(NC(=O)c3ccccn3)c2c1	n	n
CCOc1ccc2nc(SCC(=O)Nc3cc(C(=O)O)cc(C(=O)O)c3)sc2c1	n	n
SMILES	mHTT CaM bind	Pf apPOL block
NC(=O)C1CCN(C(=O)Cc2cc(-c3ccco3)on2)CC1	n	73
O=C(Nc1cccc(NC(=O)C(Cl)Cl)c1)C(Cl)Cl	n	n
CCn1nc(C)c(CCN(C)C(=O)NC2CCCC2)c1C	n	n
CCCc1cc2c(=O)c(-c3ccc(C(=O)OCC)o3)c(C(=O)OCC)oc2cc1OC	n	n
O=C1C(=Cc2ccc(Br)cc2)Oc2c1ccc1c2CN(Cc2cccnc2)CO1	83	n
O=C(NC1CCN(C(=O)c2ccco2)CC1)c1ccccc1	x	n
O=C(Cc1csc(NC(=O)c2cnccn2)n1)Nc1nc2ccccc2s1	80.5	n
COc1cccc2ccc(/C=C/c3cccc([N+](=O)[O-])c3)nc12	n	n
CCN(CC)c1ccc(Nc2nc(-c3ccccc3)cs2)cc1	80	n
COc1ccc(SCC(=O)Nc2nc(-c3cccc([N+](=O)[O-])c3)cs2)cc1	n	n
CCCC1CCC2(CCCN2CCOC(=O)Nc2ccc(Br)cc2)CC1 (configuration not stated)	96	n
N#Cc1c(C(F)(F)F)cc(-c2cccs2)[nH]c1=O	n	n
FC(F)(F)c1ccc2c(c1)Nc1ccccc1S2	x	n
CCN(CCNC(=O)C1CCN(c2nnc3ccccn23)CC1)c1ccccc1	n	n
O=[N+]([O-])c1ccc2[nH]c3c(c2c1)CCCC3NC1Cc2ccccc2C1 (configuration not stated)	93	n
O=C(c1ccc(Br)cc1)c1ccc(N2CCOCC2)c([N+](=O)[O-])c1	n	n
CCOC(=O)C(C)NC(=O)NCCC1CCN(S(=O)(=O)c2ccc(C)cc2)CC1 (configuration not stated)	n	n
CCc1ccc(S(=O)(=O)N=C2C=C(Nc3ccc(O)cc3)C(=O)c3ccccc32)cc1	72	n
O=C1C(=O)N(CCCCN2C(=O)C(=O)c3ccccc32)c2ccccc21	n	n

Assay outcomes as filed in PubChem.
